Data reported in PubChem BioAssay (Tox21).
Several values for one entry are separate records, joined by “and”; a condition that tells them apart may be missing. Equal entries are not always repeated. Records with an inconclusive call do not appear. Entries that show only a call come without a potency. Where a structure was tested more than once in an assay, its records may differ in their call. Activity calls are given as the source filed them. Unless noted, calls follow the shape of the dose curve; as a rule, active = well fitted curve in the direction sought with a large enough effect in the repeat runs; inconclusive = weak or mixed curves; inactive = no such curve, though single readings can be large; an effect the other way counts as inactive or inconclusive.

Legend:
[1] = qHTS RealTime-Glo MT Cell Viability Assay in HEK293 cells - 24 hour (AID 1224886); also: nearly all actives have a fitted effect of over 50% in size; also: potency is read from the fitted curve at half-maximal effect; as to activity change, negative = cytotoxicity: top concentration of the series differs between compounds
Outline: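 HEK293 cells were seeded at 600 cells/well together with NanoLuc luciferase and cell-permeant prosubstrate, preincubated 5 h at 37 C/5% CO2, then given compound in DMSO by pintool. Luminescence from viable-cell prosubstrate reduction was read repeatedly over 40 h.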

[2] = qHTS RealTime-Glo MT Cell Viability Assay in HEK293 cells - 8 hour (AID 1224887); also: top concentration of the series differs between compounds; nearly all actives have a fitted effect of over 50% in size
Outline: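 Real-time viability in HEK293: signal arises when living cells convert a prosubstrate for NanoLuc in the medium, so luminescence tracks viable cell number. Compound (23 nL, DMSO) added 5 h post-seeding; kinetic reads at 0–40 h, 37 C.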

[3] = A CellTox Green Cytotoxicity Assay to monitor cytotoxicity in HEK293 cells - 16 hour (AID 1224888); also: nearly all actives have a fitted effect of over 35% in size
Outline: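 Cells (HEK293, 600/well) and dye reagent are dispensed together. After 5 h at 37 C, 23 nL compound is pinned in. Plates stay at 37 C for 40 h with fluorescence read at 0h, 8h, 16h, 24h, 32h and 40h.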

[4] = qHTS RealTime-Glo MT Cell Viability Assay in HepG2 cells - 0 hour (AID 1224889); also: nearly all actives have a fitted effect of over 50% in size
Outline: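 HepG2 cells were seeded at 600 cells/well together with NanoLuc luciferase and a cell-permeant prosubstrate, preincubated 5 h at 37 C/5% CO2, then pin-dosed with compounds in DMSO. Nonlytic luminescence from viable cells was read at each time point.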

[5] = A CellTox Green Cytotoxicity Assay to monitor cytotoxicity in HepG2 cells - 8 hour (AID 1224890); also: nearly all actives have a fitted effect of over 45% in size
Outline: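 Cells and non-lytic dye reagent are dispensed together (600 HepG2 cells/well) and incubated 5 h before DMSO compound transfer. Kinetic fluorescence is then recorded in the same wells during 40 h at 37 C.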

[6] = qHTS assay to identify small molecule antagonists of the estrogen receptor alpha (ER-alpha) signaling pathway using the BG1 cell line in the presence of 0.1 nM 17-beta-estradiol - cell viability counter screen (AID 1259241); also: nearly all actives have a fitted effect of over 40% in size
Outline: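 Cells were plated and left 24 hr, compounds in DMSO were pinned in, 17beta-estradiol was added to 0.1 nM final, and after 22 hr CellTiter-Fluor reagent was added for 30 min before fluorescence was read.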

[7] = qHTS assay to identify small molecule antagonists of the androgen receptor (AR) signaling pathway using the MDA cell line in the presence of 0.5 nM R1881 - cell viability counter screen (AID 1259242); also: nearly all actives have a fitted effect of over 45% in size
Outline: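 Steps: plate MDA-kb2 cells, rest 5 hr at 37C without CO2; pin in compounds in DMSO; add R1881 to 0.5 nM final; incubate 16 hr; add CellTiter-Fluor, 30 min; read fluorescence.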

[8] = biological target: Estrogen receptor (Homo sapiens) (UniProt P03372); experiment: qHTS assay to identify small molecule antagonists of the estrogen receptor alpha (ER-alpha) signaling pathway using the BG1 cell line in the presence of 0.1 nM 17-beta-estradiol (AID 1259244); also: nearly all actives have a fitted effect of over 50% in size; also: potency is read from the fitted curve at half-maximal effect
Sequence of Estrogen receptor (Homo sapiens) (P03372 whole entry, looked up): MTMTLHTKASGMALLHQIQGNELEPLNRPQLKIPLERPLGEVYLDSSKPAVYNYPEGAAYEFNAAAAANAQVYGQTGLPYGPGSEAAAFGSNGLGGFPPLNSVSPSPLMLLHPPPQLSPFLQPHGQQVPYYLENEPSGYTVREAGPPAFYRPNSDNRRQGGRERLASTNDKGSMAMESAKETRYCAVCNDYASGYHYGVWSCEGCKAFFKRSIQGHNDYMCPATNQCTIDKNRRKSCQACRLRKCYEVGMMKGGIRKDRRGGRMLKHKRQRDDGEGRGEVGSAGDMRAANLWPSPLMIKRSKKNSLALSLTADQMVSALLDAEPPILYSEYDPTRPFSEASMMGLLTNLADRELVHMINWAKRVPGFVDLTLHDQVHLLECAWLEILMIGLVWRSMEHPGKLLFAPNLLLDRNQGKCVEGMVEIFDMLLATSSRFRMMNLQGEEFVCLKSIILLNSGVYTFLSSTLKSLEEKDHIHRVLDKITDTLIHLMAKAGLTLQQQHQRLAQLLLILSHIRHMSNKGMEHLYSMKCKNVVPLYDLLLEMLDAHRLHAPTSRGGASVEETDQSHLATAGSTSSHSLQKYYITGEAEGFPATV
Outline: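 Antagonist mode: compounds in DMSO are pinned onto VM7Luc4E2 reporter cells, 0.1 nM final 17beta-estradiol is added, and after 22 h at 37C luciferase luminescence is measured with ONE-Glo.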

[9] = qHTS assay to identify small molecule HDAC inhibitors (AID 1259364);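 also: wild-type HCT-116 cells with endogenous class I/II HDAC activity; top concentration of the series differs between compounds; nearly all actives have a fitted effect of over 45% in size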
Outline: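 Cells (HCT-116, wild type) are seeded at 1,500 per well, incubated overnight, treated with compound in DMSO for 2 hr, then developed with HDAC-Glo I/II reagent for 30 min at room temperature.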

[10] = qHTS assay to identify small molecule HDAC inhibitors - cell viability counter screen (AID 1259365)
Outline: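 Counter screen in wild-type HCT-116 cells: compounds dissolved in DMSO are pin-transferred onto overnight-plated cells and left 2hr at 37C. ATP-based CellTiter-Glo luminescence then measures viable cells.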

[11] = qHTS assay to identify small molecule agonists of the sonic hedgehog signaling (Shh) pathway - cell viability counter screen (AID 1259366); also: nearly all actives have a fitted effect of over 50% in size
Outline: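 Cells are plated at 2,000 per well and left 4hr at 37C, 5% CO2 before compound addition. After 23hr of treatment, CellTiter-Fluor reagent is added for 1hr at 37C and fluorescence is measured.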

[12] = qHTS assay to identify small molecule antagonists of the sonic hedgehog signaling (Shh) pathway - cell viability counter screen (AID 1259367); also: nearly all actives have a fitted effect of over 55% in size; also: potency is read from the fitted curve at half-maximal effect
Outline: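 Cytotoxicity was assessed in parallel with Shh reporter activity by measuring live-cell protease fluorescence (CellTiter-Fluor) in NIH/3T3 cells stably carrying Gli1-Luc, treated with compound under conditioned medium stimulation for 23 hr plus 1 hr reagent incubation.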

[13] = qHTS assay to identify small molecule agonists of the sonic hedgehog signaling (Shh) pathway (AID 1259368; calls by dose curve;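 also: NIH/3T3-derived 3T3Gli1-Luc cells carrying a stable Gli1-driven firefly luciferase reporter; series mostly up to about 92 µM; nearly all actives have a fitted effect of over 15% in size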)
Outline: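 Cells of a mouse NIH/3T3 clone stably expressing luciferase under the Gli1 transcriptional response element are exposed to test chemicals for 24 hr at 37 C. Pathway activation is detected as a rise in luminescence.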

[14] = qHTS assay to identify small molecule antagonists of the sonic hedgehog signaling (Shh) pathway (AID 1259369; calls by dose curve; also: nearly all actives have a fitted effect of over 45% in size; also: potency is read from the fitted curve at half-maximal effect)
Outline: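 Cells are plated and held 4hr at 37 C, compounds (DMSO) are pinned in, conditioned medium is added to stimulate the pathway, and after 24hr luciferase reagent is added for 30min before luminescence is read.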

[15] = qHTS assay to identify small molecule agonists of the androgen receptor (AR) signaling pathway in the presence of an antagonist - cell viability counter screen (AID 1259379);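 also: MDA-kb2 human breast cancer cells carrying an MMTV luciferase reporter; series mostly up to about 92 µM; nearly all actives have a fitted effect of over 25% in size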
Outline: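 Cytotoxicity is assessed by CellTiter-Fluor in MDA-kb2 cells carrying an MMTV-driven luciferase reporter. Cells receive 3.0uM nilutamide plus compounds at 15 concentrations and incubate 16 hr at 37C without CO2 before fluorescence reading.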

[16] = qHTS assay to identify small molecule phospholipidosis (PLD) inducers (AID 1259344; active = well fitted curve in the direction sought with a large enough effect; an effect the other way counts as inactive or inconclusive)
Outline: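 Cells (HepG2, 900 per well) attach for 4 h, receive LipidTOX Red and compound together, incubate 24 h at 37 C, are fixed 30 min with paraformaldehyde/Hoechst, then imaged at one site per well.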

[17] = biological target: Estrogen receptor beta (Homo sapiens) (UniProt Q92731); experiment: qHTS assay to identify small molecule agonists of the estrogen receptor beta (ER-beta) signaling pathway (AID 1259377; active = well fitted activation curve with a large enough effect in the signal ratio in the repeat runs, not every such curve was filed as active; the % refers to the signal ratio)
Sequence of Estrogen receptor beta (Homo sapiens) (Q92731 whole entry, looked up, the tested form may be a part): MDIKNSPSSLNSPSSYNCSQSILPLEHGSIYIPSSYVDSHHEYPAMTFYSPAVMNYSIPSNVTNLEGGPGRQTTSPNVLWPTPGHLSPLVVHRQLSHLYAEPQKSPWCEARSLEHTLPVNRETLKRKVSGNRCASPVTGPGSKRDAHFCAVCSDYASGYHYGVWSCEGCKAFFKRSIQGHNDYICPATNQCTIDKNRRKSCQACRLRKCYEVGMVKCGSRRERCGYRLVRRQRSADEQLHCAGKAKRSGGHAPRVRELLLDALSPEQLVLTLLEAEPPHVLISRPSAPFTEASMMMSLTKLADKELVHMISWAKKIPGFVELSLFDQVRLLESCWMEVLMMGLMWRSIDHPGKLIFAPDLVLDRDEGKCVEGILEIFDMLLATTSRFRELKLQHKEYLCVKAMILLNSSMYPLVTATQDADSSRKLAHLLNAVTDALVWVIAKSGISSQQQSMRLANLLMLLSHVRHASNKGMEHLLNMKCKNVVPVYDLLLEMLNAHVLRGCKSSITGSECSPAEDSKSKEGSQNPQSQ
Outline: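 Agonist mode cell assay in GripTite HEK293T cells expressing an ER-beta fusion that drives beta-lactamase from an Upstream Activator Sequence; 16 hr compound exposure at 37C, then 2 h LiveBLAzer B/G FRET substrate at room temperature, fluorescence read-out.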

[18] = biological target: Estrogen receptor beta (Homo sapiens) (UniProt Q92731); experiment: qHTS assay to identify small molecule antagonists of the estrogen receptor beta (ER-beta) signaling pathway (AID 1259378; active = well fitted inhibition curve with a large enough effect in the signal ratio in the repeat runs, not every such curve was filed as active; the % refers to the signal ratio)
Outline: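 ER-beta-UAS-bla HEK293T (GripTite) cells in 2% charcoal-stripped FBS medium were preincubated 6 hr at 37C, dosed with compound, then stimulated with 1 nM E2 (final) for 16 hr; beta-lactamase reporter read by B/G FRET fluorescence after 2 hr substrate loading.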

SMILES: CCC(O)OC(O)CC (stereo not given)
- Potency [1]: inactive
- Potency [2]: inactive
- outcome [3]: inactive
- Potency [4]: inactive
- Potency [5]: inactive
- Potency [6]: inactive
- outcome [7]: inactive
- Potency [8]: inactive
- Potency [9]: inactive
- outcome [10]: inactive
- Potency [11]: inactive
- Potency [12]: inactive
- outcome [13]: inactive
- Potency [14]: inactive
- Potency [15]: inactive

SMILES: OC[C@H]1O[C@@](CO)(O[C@H]2O[C@H](CO)[C@@H](O)[C@H](O)[C@H]2O)[C@@H](O)[C@@H]1O
- outcome [3]: inactive
- Potency [5]: inactive
- Potency [6]: inactive
- outcome [7]: inactive
- Potency [8]: inactive
- outcome [16]: inactive
- Potency [9]: inactive
- outcome [10]: inactive
- Potency [11]: inactive
- Potency [12]: inactive
- outcome [13]: inactive
- Potency [14]: inactive
- Potency [17]: inactive
- Potency [18]: inactive
- Potency [15]: inactive

SMILES: Cc1occc(=O)c1O
- Potency [1]: inactive
- Potency [2]: inactive
- outcome [3]: inactive
- Potency [4]: inactive
- Potency [5]: inactive
- Potency [6]: inactive
- outcome [7]: inactive
- Potency [9]: inactive
- outcome [10]: inactive
- Potency [11]: inactive
- Potency [12]: inactive
- outcome [13]: inactive
- Potency [14]: inactive
- Potency [15]: inactive

SMILES: Cc1cccc(O)c1
- Potency [1]: inactive
- Potency [2]: inactive
- Potency [4]: inactive
- Potency [5]: inactive
- Potency [6]: inactive
- outcome [7]: inactive
- Potency [8]: inactive
- Potency [9]: inactive
- outcome [10]: inactive
- Potency [11]: inactive
- Potency [12]: inactive
- outcome [13]: inactive
- Potency [14]: inactive
- Potency [17]: inactive
- Potency [18]: inactive

SMILES: CCN(CC)CCCC(C)Nc1ccnc2cc(Cl)ccc12 (stereo not given)
- activity change, negative = cytotoxicity [1]: -16.8% [at 6.97 µM] (inactive)
- activity change, negative = cytotoxicity [2]: -9.86% [at 6.97 µM] (inactive)
- activity change, negative = cytotoxicity [4]: 3.19% [at 6.97 µM] (inactive) and -4.4% [at 15.8 µM] (inactive)
- cytotoxicity increase [5]: 3.33% [at 6.97 µM] (inactive) and 10.4% [at 15.8 µM] (inactive)
- viability change, negative = cytotoxic [7]: -8.89% [at 8.39 µM] (inactive)
- activity change, negative = inhibition [8]: 35.5% [at 8.39 µM] (inactive) and -0.903% [at 19 µM] (inactive)
- outcome [16]: inactive
- activity change, negative = inhibition [9]: 5.21% [at 8.39 µM] (inactive) and -11.7% [at 19 µM] (inactive)
- activity change, negative = cytotoxicity [10]: 1.29% [at 8.39 µM] (inactive) and -0.194% [at 19 µM] (inactive)
- viability change, negative = cytotoxic [11]: 4.99% [at 8.39 µM] (inactive) and -9.75% [at 19 µM] (inactive)
- viability change, negative = cytotoxic [12]: -9.15% [at 8.39 µM] (inactive) and -19.2% [at 19 µM] (inactive)
- Potency [14]: 5.8 µM (active)
- activity change, negative = inhibition [14]: -20.4% [at 8.39 µM] (inactive)
- activation [17]: 1.76% [at 8.39 µM] (inactive) and 0.415% [at 19 µM] (inactive)
- activity, negative = inhibition [18]: -11.4% [at 8.39 µM] (inactive)

SMILES: O=C(O)c1ccc(C(=O)O)cc1
- Potency [1]: inactive
- Potency [2]: inactive
- Potency [4]: inactive
- Potency [5]: inactive
- Potency [6]: inactive
- outcome [7]: inactive
- Potency [9]: inactive
- outcome [10]: inactive
- Potency [11]: inactive
- Potency [12]: inactive
- outcome [13]: inactive
- Potency [14]: inactive
- Potency [15]: inactive

SMILES: CCCCCCCCCC
- Potency [1]: inactive
- Potency [2]: inactive
- outcome [3]: inactive
- Potency [4]: inactive
- Potency [5]: inactive
- Potency [6]: inactive
- outcome [7]: inactive
- Potency [8]: inactive
- Potency [9]: inactive
- outcome [10]: inactive
- Potency [11]: inactive
- Potency [12]: inactive
- outcome [13]: inactive
- Potency [14]: inactive
- Potency [17]: inactive
- Potency [18]: inactive

SMILES: Cc1ccc2oc(=O)ccc2c1
- Potency [1]: inactive
- Potency [2]: inactive
- outcome [3]: inactive
- Potency [4]: inactive
- Potency [5]: inactive
- Potency [6]: inactive
- outcome [7]: inactive
- Potency [8]: inactive
- Potency [9]: inactive
- outcome [10]: inactive
- Potency [11]: inactive
- Potency [12]: inactive
- outcome [13]: inactive
- Potency [14]: inactive
- Potency [17]: inactive
- Potency [18]: inactive

SMILES: C=C(C)C(=O)O[C@H]1C[C@@H]2CC[C@@]1(C)C2(C)C
- Potency [1]: 15.4 µM (active) and inactive
- Potency [2]: inactive
- outcome [3]: inactive
- Potency [4]: inactive
- Potency [5]: inactive
- outcome [7]: inactive
- Potency [8]: 2.71 µM (active) and inactive
- Potency [9]: inactive
- outcome [10]: inactive
- Potency [12]: inactive
- outcome [13]: inactive
- Potency [14]: inactive
- Potency [18]: inactive
- Potency [15]: inactive

SMILES: O=S1(=O)CC=CC1
- Potency [1]: inactive
- Potency [2]: inactive
- outcome [3]: inactive
- Potency [4]: inactive
- Potency [5]: inactive
- Potency [6]: inactive
- outcome [7]: inactive
- Potency [8]: inactive
- Potency [9]: inactive
- outcome [10]: inactive
- Potency [12]: 46.9 µM (active) and inactive
- outcome [13]: inactive
- Potency [14]: 6.62 µM (active) and inactive
- Potency [17]: inactive
- Potency [18]: inactive
- Potency [15]: inactive

SMILES: c1ccc2scnc2c1
- Potency [1]: inactive
- Potency [2]: inactive
- outcome [3]: inactive
- Potency [4]: inactive
- Potency [5]: inactive
- Potency [6]: inactive
- outcome [7]: inactive
- Potency [8]: inactive
- Potency [9]: inactive
- outcome [10]: inactive
- Potency [11]: inactive
- Potency [12]: inactive
- outcome [13]: inactive
- Potency [14]: inactive
- Potency [17]: inactive
- Potency [18]: inactive

SMILES: ON=C1CCCCC1
- Potency [1]: inactive
- Potency [2]: inactive
- Potency [4]: inactive
- Potency [5]: inactive
- Potency [6]: inactive
- outcome [7]: inactive
- Potency [9]: inactive
- outcome [10]: inactive
- Potency [11]: inactive
- Potency [12]: inactive
- outcome [13]: inactive
- Potency [14]: inactive and 27.3 µM (active)
- Potency [17]: inactive
- Potency [18]: inactive

SMILES: CCCCCC(N)=O
- Potency [1]: inactive
- Potency [2]: inactive
- Potency [4]: inactive
- Potency [5]: inactive
- Potency [6]: inactive
- outcome [7]: inactive
- outcome [16]: inactive
- Potency [9]: inactive
- outcome [10]: inactive
- Potency [11]: inactive
- Potency [12]: inactive
- outcome [13]: inactive
- Potency [14]: inactive
- Potency [17]: inactive
- Potency [18]: inactive
- Potency [15]: inactive
